NPC1 prom act – qHTS Assay for NPC1 Promoter Activators; AID 485313, 2010; Huh7 NPC1 promoter luciferase reporter, 24 h; Potency, µM (series often up to 9.22 µM), for the others: top-dose activation, actives largely listed as activators; 320,000 compounds, 2.4% hits; note: % of control where 0% means no effect; nearly all actives have a fitted effect of over 60% in size
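NPC1 promoter–luciferase Huh7 cells; 24 h compound; luminescence.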
ELG1 genotox – qHTS screen for small molecules that induce genotoxicity in human embryonic kidney (HEK293T) cells expressing luciferase-tagged ELG1; 330,000 compounds, 1.3% hits; HEK293T ELG1-luciferase reporter, luminescence, 16 h; Potency, µM (top dose mostly 46 µM), for the others: at the highest dose activity change, positive = activation, actives largely listed as activators; note: % of control where 0% means no effect; nearly all actives have a fitted effect of over 60% in size
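HEK293T cells expressing luciferase-tagged ELG1 were treated with compound or DMSO for 16 hr at 37°C. Luciferase activity was then read after 30 min with ONE-Glo at room temperature; rising signal flags genetic stress.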
Rab9 prom act – qHTS Assay for Rab9 Promoter Activators | Potency, µM (titrated, usually from 9.22 µM), for the others: at the top dose activation, negative = inhibition, actives largely listed as activators | 320,000 compounds, 2.8% hits | Huh7 Rab9 promoter-luciferase reporter, luminescence, 24 h | AID 485297, 2010; note: % of control where 0% means no effect; nearly all actives have a fitted effect of over 60% in size
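Rab9 promoter-driven luciferase in stably transfected Huh7 cells; 1500 cells/well rested 2 h, exposed to compound in DMSO for 24 h at 37 °C, 5% CO2. Luminescence read 10 min after adding luciferase reagent at ambient temperature.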
ELG1 DNA repair – qHTS screen for small molecules that inhibit ELG1-dependent DNA repair in human embryonic kidney (HEK293T) cells expressing luciferase-tagged ELG1; HEK293T ELG1-luciferase reporter, luminescence, 16 h; DNA damage induced by 5-fluorouridine; Potency, µM (series often up to 46.1 µM), inactives show at the highest dose activity change, negative = inhibition, usual class: inhibitors; 330,000 compounds, 2.3% hits; note: % is set by controls: 0 for no effect and ±100 for the full control effect; nearly all actives have a fitted effect of over 55% in size
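DMSO vehicle served as the neutral condition. Each well held 2,000 cells given 5-fluorouridine plus compound; after 16 hr at 37 °C/5% CO2, ONE-Glo was added and luciferase measured 30 min later.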
SMN2 splice enh – qHTS Assay for Enhancers of SMN2 Splice Variant Expression; HEK293 SMN2-luciferase splicing reporter, luminescence, 30-36 h; Potency, µM (highest dose often 46.1 µM), without a hit: at the highest dose activity change, positive = activation, usual class: activators; 210,000 compounds, 2.8% hits; note: % of control where 0% means no effect; nearly all actives have a fitted effect of over 55% in size
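HEK293 cells carry an SMN2 minigene-luciferase reporter in which exon 7 inclusion puts luciferase in frame. Cells were seeded at 2000 cells/well, attached for 10-12 hours, then exposed to compounds for 30-36 hours at 37C before ONE-Glo luminescence.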
FLuc counter – qHTS profiling assay for firefly luciferase inhibitor/activator using purifed enzyme and Km concentrations of substrates (counterscreen for miR-21 project); Luciferin 4-monooxygenase (Photinus pyralis), P08659; purified FLuc, Km substrates, luminescence inhibition; Potency, µM (titrated, usually from 57.5 µM), inactives show top-dose activity change, negative = inhibition, most hits filed as inhibitors; 360,000 compounds, 6.9% hits; AID 588342, 2011;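 note: plate controls were vehicle for no effect and reference inhibitor for full effect; nearly all actives have a fitted effect of over 55% in size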
Target sequence (P08659 whole entry, looked up): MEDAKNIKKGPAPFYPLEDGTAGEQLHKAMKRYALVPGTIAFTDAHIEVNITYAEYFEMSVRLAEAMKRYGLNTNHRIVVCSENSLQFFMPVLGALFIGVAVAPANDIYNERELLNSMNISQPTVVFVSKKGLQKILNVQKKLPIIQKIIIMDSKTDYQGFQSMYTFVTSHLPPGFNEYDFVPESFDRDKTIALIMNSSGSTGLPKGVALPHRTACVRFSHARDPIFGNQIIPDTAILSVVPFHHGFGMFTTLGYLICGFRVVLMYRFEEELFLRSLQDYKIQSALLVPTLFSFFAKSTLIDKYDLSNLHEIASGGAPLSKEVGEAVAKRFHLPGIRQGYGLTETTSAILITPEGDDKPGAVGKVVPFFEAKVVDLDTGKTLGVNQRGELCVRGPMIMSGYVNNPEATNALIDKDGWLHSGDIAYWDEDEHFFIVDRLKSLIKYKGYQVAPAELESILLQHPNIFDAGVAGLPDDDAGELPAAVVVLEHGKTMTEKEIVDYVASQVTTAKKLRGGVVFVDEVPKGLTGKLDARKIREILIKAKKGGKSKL
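Biochemical qHTS of compounds, final roughly 60 µM downward over six points, against 10 nM purified firefly luciferase using Km concentrations of substrates (10 uM D-luciferin, 10 uM ATP) in Tris acetate pH 7.5 buffer; luminescence output.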
* marks the source's active call; other numbers are inactive results; ? = inconclusive; . = no result given; [ ] = dose if it differs, or a comment. This is a sample that favours compounds with a hit; in the whole collection about 9.4% have one here. Calls come from the whole dose curve; as a rule, active = well fitted curve in the direction sought with a large enough effect; inconclusive = small, poorly fitted or top-dose-only effect, or another doubt; inactive = no such curve, though single readings can be large; an effect the other way counts as inactive or inconclusive. Potency is the fitted concentration of half-maximal effect.

SMILES | NPC1 prom act | ELG1 genotox | Rab9 prom act | ELG1 DNA repair | SMN2 splice enh | FLuc counter
O=C(CSc1ncc(-c2ccc(F)cc2)[nH]1)N1CCCCC1 | 28.0% | ? | ? | ? | 11.2µM* | ?
COc1ccc(S(=O)(=O)N2CCc3ccccc32)cc1C(=O)O | 6.3% | 0.8% | 6.5% | -10.2% | . | 2.1%
O=C1CN(C(=O)COc2ccc(Cl)cc2Cl)C(c2ccccc2)c2cc(F)ccc2N1 (centres undefined) | . | . | . | . | -55.8% | -1.1%
CCCc1nc(SCc2cc(=O)c3ccc(C)c(C)c3[nH]2)n[nH]1 | . | . | . | . | . | -4.3%
CC1CN(C(=O)c2ccc(COc3ccc(C(C)C)cc3)o2)CC(C)O1 (centres undefined) | ? | ? | ? | ? | . | 13.5µM*
COc1ccc(-c2cc(C(F)(F)F)nc(SCCC(=O)Nc3ccc(NC(C)=O)cc3)n2)cc1 | . | . | . | . | 4.5% | -0.5%
COC(=O)c1cc2c(ccn2-c2ccc(F)cc2)n1Cc1ccc(OC)cc1 | -1.0% | 7.9% | 2.3% | 16.0% | ? | ?
Cc1ccc(C(=O)N2CCN(c3ncnc4c(-c5ccccc5)nsc34)CC2)cc1 | -4.3% | -0.7% | -11.1% | 6.0% | -24.6% | -14.4%
COc1cccc(COc2cc3ccccc3nc2C)c1 | -10.3% | -0.4% | -27.8% | ? | -14.1% | 19µM*
C[C@H](Oc1ccc(Oc2cnc3ccc(Cl)cc3n2)cc1)C(=O)O | . | . | . | . | -5.4%[9.22 µM] | .
COc1ccc(OC)c(C2CC(c3c(-c4ccccc4)c4cc(Cl)ccc4[nH]c3=O)=NN2S(C)(=O)=O)c1 (centres undefined) | -1.4% | -7.0% | 1.2% | 5.17µM* | -6.3% | 0.1%
O=C(O)C[C@H](Cc1ccccc1Cl)C(=O)O | . | . | . | . | -12.3%[9.22 µM] | .
COc1ccccc1-c1noc(-c2cccs2)n1 | 1.58µM* | ? | 2.24µM* | ? | 11.2µM* | 7.57µM*
Cc1ncc(CO)c(/C=N/NC(=O)c2cc3c(s2)CCCC3)c1O | -32.6% | 16.5% | -41.7% | 3.26µM* | -62.2% | ?
CC(=O)C(=Cc1ccc(C(=O)O)cc1)C(C)=O | -0.7% | 15.1% | 3.6% | 6.2% | 2.7% | 7.1%
COCCn1c(C)cc(C(=O)COC(=O)CNC(=O)c2ccccc2)c1C | -1.7% | 10.8% | -3.7% | ? | 3.3% | ?
COc1ccccc1CCNC(=O)Cc1c(C)c2cc3c(C)coc3cc2oc1=O | . | . | . | . | 0.0% | -2.7%
O=C(/C=C/c1ccccc1O)c1ccco1 | -7.0% | ? | 7.2% | 13.5% | . | 16.9µM*
CC(C)N1C(=O)/C(=C/c2nc3ccccc3c(=O)n2-c2ccccc2)c2ccccc21 | -10.0% | -52.7% | -1.3% | 20.6µM* | -95.1% | -13.2%
CCOc1ccc(Nc2sc(C(=O)c3ccc4c(c3)OCO4)c(N)c2S(=O)(=O)c2ccc(C)cc2)cc1 | . | . | . | . | . | 1.8%
CNC(=S)N1N=C(c2ccc(C)cc2)CC1c1ccc(Cl)cc1 (centres undefined) | 0.3% | 0.1% | 0.5% | 16.4µM* | 5.5% | -3.4%
Cc1ccc(C)c(N(C)C(=O)C2CCN(S(=O)(=O)c3cccc4nsnc34)CC2)c1 | . | . | . | . | -31.7% | -0.7%
Cc1ccc(C)c(Cn2c3ccccc3c3cnn(CC(=O)NC(C)c4ccccc4)c(=O)c32)c1 (centres undefined) | . | . | . | . | 5.9% | -6.1%
O=C(CNc1cccc(Cl)c1)c1ccc(Cl)cc1 | 2.7% | 4.6% | -0.9% | ? | -5.0% | ?
COC(=O)c1ccc(CN(Cc2ccc(OC)c(OC)c2)S(=O)(=O)c2ccc(F)c(C(=O)Nc3cc(C)ccc3C)c2)cc1 | . | . | . | . | . | -2.6%
Cc1ccc(C(=O)NCCC(=O)N2CCOCC2)cc1 | 1.58µM* | 13µM* | 2.51µM* | ? | . | 10.7µM*
COC(=O)Cc1ccc(NC(=S)NC(C)(C)C)cc1 | 5.1% | 3.1% | 12.8% | ? | 7.9% | 13.5µM*
